# Measured values reported in publication PMC7862700, “An all-to-all approach to the identification of sequence-specific readers for epigenetic DNA modifications on cytosine”.
# How the values were obtained:
# Experiment in all cases: DAPPL (digital affinity profiling via proximity ligation, sequencing); 10 mM Tris-HCl pH 7.5, 50 mM NaCl, 1 mM DTT, 4% glycerol, room temperature, 30 min; GST-TFs on glutathione beads, 16-mer random dsDNA library, 0.1% formaldehyde crosslink after washing; high values mean tight binding
# [1] = target: T1, FLI1 (Homo sapiens, UniProt Q01543 1-452); details: protein: recombinant; tags: N-terminal GST; dsDNA, one strand shown
# T1 sequence: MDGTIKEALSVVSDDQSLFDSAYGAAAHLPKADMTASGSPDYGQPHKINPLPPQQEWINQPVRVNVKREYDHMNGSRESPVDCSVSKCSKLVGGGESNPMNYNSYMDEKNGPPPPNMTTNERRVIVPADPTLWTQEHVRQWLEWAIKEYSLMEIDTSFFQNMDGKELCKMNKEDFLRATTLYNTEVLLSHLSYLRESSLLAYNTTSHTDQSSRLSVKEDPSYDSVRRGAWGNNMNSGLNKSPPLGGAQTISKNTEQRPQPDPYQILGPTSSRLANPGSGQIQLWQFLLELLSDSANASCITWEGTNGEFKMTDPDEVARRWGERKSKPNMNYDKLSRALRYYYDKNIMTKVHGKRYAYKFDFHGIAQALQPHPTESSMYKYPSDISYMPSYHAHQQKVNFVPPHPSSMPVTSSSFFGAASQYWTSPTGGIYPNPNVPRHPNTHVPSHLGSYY
# Summary of the method: (§1)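 Beads coated with glutathione captured GST-fused human transcription factors that had been expressed in yeast, and the factors were then given DNA barcodes and pooled with a tag-only sample. The pools were incubated with 200 nmole of a random double-stranded 16-mer DNA library in Tris/NaCl/DTT/glycerol buffer for 30 min at room temperature, washed, crosslinked with 0.1% formaldehyde and proximity-ligated with BsaI/T4 ligase at 37 °C for 1 h. PCR amplification and Illumina NextSeq500 sequencing came last. Binding signal is each hexamer's read frequency for a factor divided by its frequency for the tag-only sample.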
# [2] = target: T2, ELK1 (Homo sapiens, UniProt P19419 1-428); details: protein: recombinant; tags: N-terminal GST; dsDNA, one strand shown
# T2 sequence: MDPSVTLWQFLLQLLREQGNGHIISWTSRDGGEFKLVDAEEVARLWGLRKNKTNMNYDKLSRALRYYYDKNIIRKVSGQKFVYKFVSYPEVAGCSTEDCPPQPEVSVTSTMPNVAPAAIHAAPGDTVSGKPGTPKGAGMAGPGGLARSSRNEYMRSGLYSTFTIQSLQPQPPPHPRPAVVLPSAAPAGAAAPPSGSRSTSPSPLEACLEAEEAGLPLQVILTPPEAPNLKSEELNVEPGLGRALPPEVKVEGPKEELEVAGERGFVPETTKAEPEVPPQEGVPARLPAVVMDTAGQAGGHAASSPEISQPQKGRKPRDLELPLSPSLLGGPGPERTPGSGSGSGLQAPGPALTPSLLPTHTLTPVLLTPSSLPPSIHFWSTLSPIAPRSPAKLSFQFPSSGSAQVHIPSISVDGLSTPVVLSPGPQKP
# Summary of the method: as §1
# [3] = target: T3, GABPA (Homo sapiens, UniProt Q06546 1-454); details: protein: recombinant; tags: N-terminal GST; dsDNA, one strand shown
# T3 sequence: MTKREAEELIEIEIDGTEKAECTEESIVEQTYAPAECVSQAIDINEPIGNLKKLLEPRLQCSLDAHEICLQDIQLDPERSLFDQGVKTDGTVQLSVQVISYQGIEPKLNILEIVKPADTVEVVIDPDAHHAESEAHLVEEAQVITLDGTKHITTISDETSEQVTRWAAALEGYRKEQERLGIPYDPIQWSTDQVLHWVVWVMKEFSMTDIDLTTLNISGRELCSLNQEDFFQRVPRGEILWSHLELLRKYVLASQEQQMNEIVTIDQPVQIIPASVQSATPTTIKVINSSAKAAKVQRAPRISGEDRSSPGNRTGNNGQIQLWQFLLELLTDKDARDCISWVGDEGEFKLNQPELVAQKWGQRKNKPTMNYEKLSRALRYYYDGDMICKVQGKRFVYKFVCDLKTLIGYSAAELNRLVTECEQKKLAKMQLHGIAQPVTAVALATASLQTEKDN
# Summary of the method: as §1
# [4] = target: T4, ERG (Homo sapiens, UniProt P11308 1-479); details: protein: recombinant; tags: N-terminal GST; dsDNA, one strand shown
# T4 sequence: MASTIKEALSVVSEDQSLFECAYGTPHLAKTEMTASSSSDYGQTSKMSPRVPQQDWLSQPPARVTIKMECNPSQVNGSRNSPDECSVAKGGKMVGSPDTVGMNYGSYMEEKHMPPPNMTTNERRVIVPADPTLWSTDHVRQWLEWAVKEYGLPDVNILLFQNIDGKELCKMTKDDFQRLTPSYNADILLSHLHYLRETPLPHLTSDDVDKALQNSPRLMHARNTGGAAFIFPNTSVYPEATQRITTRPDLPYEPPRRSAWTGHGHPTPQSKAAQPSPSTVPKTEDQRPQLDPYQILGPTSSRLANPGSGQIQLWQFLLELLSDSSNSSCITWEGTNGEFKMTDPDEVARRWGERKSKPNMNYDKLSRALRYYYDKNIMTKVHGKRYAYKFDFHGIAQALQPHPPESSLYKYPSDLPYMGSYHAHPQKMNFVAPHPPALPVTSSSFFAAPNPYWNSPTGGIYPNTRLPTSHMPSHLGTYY
# Summary of the method: as §1
# [5] = target: ELF1 (Homo sapiens, UniProt P32519 1-619); details: protein: recombinant; tags: N-terminal GST; dsDNA, one strand shown
# Summary of the method: as §1
# [6] = target: T5, EHF (Homo sapiens, UniProt Q9NZC4 1-300); details: protein: recombinant; tags: N-terminal GST; dsDNA, one strand shown
# T5 sequence: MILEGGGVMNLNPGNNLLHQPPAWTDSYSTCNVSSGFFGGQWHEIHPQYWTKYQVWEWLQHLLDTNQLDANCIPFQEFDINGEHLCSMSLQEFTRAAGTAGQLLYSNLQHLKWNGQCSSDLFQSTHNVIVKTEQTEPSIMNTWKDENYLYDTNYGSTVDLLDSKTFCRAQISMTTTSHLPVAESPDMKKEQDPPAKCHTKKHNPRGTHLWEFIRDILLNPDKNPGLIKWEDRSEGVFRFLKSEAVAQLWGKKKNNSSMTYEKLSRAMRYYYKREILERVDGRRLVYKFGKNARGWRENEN
# Summary of the method: as §1
# [7] = target: SPI1 (Homo sapiens, UniProt P17947 1-270); details: protein: recombinant; tags: N-terminal GST; dsDNA, one strand shown
# Summary of the method: as §1
# [8] = target: SPIB (Homo sapiens, UniProt Q01892 1-262); details: protein: recombinant; tags: N-terminal GST; dsDNA, one strand shown
# Summary of the method: as §1
# [9] = target: T6, ELK3 (Homo sapiens, UniProt P41970 1-407); details: protein: recombinant; tags: N-terminal GST; dsDNA, one strand shown
# T6 sequence: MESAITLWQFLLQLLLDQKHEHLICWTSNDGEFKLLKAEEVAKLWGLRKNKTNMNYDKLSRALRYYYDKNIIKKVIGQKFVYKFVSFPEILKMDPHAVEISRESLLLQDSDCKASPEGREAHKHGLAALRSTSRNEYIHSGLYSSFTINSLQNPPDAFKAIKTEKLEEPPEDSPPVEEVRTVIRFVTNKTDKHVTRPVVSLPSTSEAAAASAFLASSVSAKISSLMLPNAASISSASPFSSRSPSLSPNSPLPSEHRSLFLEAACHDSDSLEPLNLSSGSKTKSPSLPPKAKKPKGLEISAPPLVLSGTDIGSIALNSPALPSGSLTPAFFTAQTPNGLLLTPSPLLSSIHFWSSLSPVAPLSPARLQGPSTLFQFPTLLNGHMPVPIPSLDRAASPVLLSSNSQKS
# Summary of the method: as §1
# [10] = target: T7, FEV (Homo sapiens, UniProt Q99581 1-238); details: protein: recombinant; tags: N-terminal GST; dsDNA, one strand shown
# T7 sequence: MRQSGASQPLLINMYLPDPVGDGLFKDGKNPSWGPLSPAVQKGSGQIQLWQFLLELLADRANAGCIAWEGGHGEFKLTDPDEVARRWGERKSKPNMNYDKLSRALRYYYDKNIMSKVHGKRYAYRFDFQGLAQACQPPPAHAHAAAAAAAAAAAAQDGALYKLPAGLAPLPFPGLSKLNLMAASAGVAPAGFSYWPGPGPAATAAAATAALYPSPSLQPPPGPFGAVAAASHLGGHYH
# Summary of the method: as §1
# [11] = target: ETV5 (Homo sapiens, UniProt P41161 1-510); details: protein: recombinant; tags: N-terminal GST; dsDNA, one strand shown
# Summary of the method: as §1
# [12] = target: HSF1 (Homo sapiens, UniProt Q00613 1-529); details: protein: recombinant; tags: N-terminal GST; chain copies: 3; dsDNA, one strand shown
# Summary of the method: as §1
# [13] = target: T8, SPIC (Homo sapiens, UniProt Q8N5J4 1-248); details: protein: recombinant; tags: N-terminal GST; dsDNA, one strand shown
# T8 sequence: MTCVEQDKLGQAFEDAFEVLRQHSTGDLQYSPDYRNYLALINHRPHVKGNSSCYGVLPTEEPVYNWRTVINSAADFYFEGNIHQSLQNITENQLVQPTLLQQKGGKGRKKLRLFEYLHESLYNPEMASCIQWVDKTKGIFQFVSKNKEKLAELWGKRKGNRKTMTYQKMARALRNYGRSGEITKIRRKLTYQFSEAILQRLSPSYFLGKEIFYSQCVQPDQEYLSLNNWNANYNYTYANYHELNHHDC
# Summary of the method: as §1
# [14] = target: ELF4 (Homo sapiens, UniProt Q99607 1-663); details: protein: recombinant; tags: N-terminal GST; dsDNA, one strand shown
# Summary of the method: as §1
# [15] = target: T9, ELK4 (Homo sapiens, UniProt P28324-2 1-405); details: protein: recombinant; tags: N-terminal GST; dsDNA, one strand shown
# T9 sequence: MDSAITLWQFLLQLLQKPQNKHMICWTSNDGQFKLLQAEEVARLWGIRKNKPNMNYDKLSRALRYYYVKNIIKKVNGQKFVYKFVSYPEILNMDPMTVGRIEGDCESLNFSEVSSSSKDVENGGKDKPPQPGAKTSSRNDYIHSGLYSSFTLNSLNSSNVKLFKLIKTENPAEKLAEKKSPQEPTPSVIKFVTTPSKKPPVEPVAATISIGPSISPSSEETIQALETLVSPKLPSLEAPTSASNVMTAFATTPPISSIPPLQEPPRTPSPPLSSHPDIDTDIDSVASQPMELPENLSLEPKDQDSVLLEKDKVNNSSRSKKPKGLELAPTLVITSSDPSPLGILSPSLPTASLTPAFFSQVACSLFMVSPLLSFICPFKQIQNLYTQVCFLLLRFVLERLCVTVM
# Summary of the method: as §1
# [16] = target: T10, ETV2 (Homo sapiens, UniProt O00321 1-342); details: protein: recombinant; tags: N-terminal GST; dsDNA, one strand shown
# T10 sequence: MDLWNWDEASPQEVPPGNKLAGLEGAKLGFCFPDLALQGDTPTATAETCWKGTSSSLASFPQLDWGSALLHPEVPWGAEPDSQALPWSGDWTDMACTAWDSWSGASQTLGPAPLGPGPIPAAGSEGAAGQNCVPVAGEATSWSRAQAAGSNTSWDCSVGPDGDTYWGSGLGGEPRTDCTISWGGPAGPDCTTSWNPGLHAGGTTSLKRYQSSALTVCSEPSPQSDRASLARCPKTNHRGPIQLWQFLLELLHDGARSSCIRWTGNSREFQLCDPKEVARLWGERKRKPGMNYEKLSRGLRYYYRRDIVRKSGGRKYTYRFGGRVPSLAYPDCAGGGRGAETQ
# Summary of the method: as §1
# [17] = target: T11, ELF3 (Homo sapiens, UniProt P78545 1-371); details: protein: recombinant; tags: N-terminal GST; dsDNA, one strand shown
# T11 sequence: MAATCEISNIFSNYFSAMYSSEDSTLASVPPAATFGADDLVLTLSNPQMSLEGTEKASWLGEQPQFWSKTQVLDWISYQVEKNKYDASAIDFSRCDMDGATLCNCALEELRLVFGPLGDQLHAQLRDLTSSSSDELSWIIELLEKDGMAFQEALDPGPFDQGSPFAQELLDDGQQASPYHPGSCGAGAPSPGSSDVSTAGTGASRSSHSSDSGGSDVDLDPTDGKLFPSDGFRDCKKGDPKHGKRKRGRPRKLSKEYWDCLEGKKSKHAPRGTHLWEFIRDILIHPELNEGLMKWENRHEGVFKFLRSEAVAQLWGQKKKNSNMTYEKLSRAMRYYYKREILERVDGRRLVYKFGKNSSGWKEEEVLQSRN
# Summary of the method: as §1
# [18] = target: CRX (Homo sapiens, UniProt O43186 1-299); details: protein: recombinant; tags: N-terminal GST; dsDNA, one strand shown
# Summary of the method: as §1
# [19] = target: ETV1 (Homo sapiens, UniProt P50549 1-477); details: protein: recombinant; tags: N-terminal GST; dsDNA, one strand shown
# Summary of the method: as §1
# Chain of ETV5 (P41161 whole entry): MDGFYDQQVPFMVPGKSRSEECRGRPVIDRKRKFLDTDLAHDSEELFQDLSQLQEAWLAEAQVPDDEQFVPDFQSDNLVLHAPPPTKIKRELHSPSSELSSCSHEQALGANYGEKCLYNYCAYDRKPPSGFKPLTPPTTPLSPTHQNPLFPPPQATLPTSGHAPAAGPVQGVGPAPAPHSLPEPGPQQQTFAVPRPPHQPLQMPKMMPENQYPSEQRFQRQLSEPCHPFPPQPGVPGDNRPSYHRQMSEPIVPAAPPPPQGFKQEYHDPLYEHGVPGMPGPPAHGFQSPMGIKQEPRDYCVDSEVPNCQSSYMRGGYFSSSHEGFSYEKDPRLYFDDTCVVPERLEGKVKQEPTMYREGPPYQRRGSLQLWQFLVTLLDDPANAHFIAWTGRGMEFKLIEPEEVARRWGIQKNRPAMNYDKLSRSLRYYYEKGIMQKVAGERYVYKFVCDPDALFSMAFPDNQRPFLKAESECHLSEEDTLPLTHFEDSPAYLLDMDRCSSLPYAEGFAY
# Chain of CRX (O43186 whole entry): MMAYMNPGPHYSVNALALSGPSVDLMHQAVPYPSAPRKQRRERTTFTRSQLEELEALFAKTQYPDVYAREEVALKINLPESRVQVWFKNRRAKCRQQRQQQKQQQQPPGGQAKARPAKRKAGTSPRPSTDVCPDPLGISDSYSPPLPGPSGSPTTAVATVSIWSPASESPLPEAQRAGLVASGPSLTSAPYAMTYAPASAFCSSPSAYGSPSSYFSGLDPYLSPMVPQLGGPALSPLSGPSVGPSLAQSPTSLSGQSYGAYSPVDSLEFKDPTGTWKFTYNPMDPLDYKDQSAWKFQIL
# Chain of SPIB (Q01892 whole entry): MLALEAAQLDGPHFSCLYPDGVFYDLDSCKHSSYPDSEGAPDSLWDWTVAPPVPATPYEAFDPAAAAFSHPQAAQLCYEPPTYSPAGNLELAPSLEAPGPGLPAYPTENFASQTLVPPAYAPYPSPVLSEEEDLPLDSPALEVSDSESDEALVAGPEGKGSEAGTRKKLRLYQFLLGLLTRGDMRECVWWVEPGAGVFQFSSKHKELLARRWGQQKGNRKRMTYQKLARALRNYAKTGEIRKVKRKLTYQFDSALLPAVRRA
# Chain of ELF1 (P32519 whole entry): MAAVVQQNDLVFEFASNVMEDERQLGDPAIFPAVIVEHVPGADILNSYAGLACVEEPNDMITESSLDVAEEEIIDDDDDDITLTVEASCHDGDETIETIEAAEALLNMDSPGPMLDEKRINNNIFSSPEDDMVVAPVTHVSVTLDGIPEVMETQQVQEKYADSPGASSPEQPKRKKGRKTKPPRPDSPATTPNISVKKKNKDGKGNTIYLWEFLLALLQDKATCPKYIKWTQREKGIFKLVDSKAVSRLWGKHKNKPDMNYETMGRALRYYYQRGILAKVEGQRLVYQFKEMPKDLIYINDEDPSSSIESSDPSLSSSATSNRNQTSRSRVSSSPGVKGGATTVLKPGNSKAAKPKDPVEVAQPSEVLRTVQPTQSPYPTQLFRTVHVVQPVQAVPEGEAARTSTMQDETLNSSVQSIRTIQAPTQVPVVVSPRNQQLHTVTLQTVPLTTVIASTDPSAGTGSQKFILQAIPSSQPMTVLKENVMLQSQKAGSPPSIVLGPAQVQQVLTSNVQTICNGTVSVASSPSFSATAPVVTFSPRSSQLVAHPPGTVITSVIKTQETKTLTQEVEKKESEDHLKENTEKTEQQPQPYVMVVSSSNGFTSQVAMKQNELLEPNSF
# Chain of ETV1 (P50549 whole entry): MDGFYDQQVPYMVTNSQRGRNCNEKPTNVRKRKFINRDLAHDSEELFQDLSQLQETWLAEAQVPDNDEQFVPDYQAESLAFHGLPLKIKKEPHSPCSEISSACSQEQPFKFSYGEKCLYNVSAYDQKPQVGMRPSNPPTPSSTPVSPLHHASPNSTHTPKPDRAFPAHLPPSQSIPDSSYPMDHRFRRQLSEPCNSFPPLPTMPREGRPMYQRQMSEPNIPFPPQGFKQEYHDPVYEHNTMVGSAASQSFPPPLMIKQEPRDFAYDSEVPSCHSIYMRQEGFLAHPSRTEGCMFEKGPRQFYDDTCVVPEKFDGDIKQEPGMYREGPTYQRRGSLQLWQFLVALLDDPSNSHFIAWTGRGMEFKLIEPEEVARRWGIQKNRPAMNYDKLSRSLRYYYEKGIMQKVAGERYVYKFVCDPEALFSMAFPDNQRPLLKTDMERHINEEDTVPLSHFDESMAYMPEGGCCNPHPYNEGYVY
# Chain of ELF4 (Q99607 whole entry): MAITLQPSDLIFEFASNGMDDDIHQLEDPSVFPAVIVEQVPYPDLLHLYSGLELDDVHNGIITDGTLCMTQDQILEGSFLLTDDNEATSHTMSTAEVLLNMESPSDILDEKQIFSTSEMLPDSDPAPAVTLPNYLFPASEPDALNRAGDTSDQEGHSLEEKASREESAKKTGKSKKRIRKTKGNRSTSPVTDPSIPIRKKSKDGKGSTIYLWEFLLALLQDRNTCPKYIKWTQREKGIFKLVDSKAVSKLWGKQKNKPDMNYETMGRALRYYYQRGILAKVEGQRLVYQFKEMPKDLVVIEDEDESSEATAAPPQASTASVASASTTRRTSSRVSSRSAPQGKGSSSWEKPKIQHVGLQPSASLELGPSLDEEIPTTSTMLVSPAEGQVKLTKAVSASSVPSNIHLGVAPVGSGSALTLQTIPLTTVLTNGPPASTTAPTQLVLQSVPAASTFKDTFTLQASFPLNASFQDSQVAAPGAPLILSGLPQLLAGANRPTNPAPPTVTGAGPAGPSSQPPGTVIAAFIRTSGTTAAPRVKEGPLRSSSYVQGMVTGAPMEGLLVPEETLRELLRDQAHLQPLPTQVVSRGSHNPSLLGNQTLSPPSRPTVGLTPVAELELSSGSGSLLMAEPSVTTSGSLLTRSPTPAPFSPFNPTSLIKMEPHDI
# Chain of HSF1 (Q00613 whole entry): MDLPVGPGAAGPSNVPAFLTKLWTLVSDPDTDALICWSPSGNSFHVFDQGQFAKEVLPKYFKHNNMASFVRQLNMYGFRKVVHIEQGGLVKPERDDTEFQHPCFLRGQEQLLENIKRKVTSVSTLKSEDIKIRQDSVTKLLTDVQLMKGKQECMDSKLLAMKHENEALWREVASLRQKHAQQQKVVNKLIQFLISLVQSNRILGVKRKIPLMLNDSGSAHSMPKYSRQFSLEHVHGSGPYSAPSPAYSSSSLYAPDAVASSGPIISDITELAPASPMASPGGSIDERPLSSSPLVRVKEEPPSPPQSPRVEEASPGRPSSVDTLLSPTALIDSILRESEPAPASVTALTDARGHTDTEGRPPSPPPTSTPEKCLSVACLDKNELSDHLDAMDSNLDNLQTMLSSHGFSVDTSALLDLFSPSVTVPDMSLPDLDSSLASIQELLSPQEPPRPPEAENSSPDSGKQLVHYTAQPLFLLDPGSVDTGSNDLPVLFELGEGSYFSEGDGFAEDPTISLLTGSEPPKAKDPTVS
sequence,measurement,setting,value
TGCTCT,binding signal,[1],"1.34 fold enrichment (6-mer frequency, TF over GST control)"
same,binding signal,[2],"1.48 fold enrichment (6-mer frequency, TF over GST control)"
same,binding signal,[3],"1.35 fold enrichment (6-mer frequency, TF over GST control)"
same,binding signal,[4],"1.26 fold enrichment (6-mer frequency, TF over GST control)"
same,binding signal,[5],"1.34 fold enrichment (6-mer frequency, TF over GST control)"
same,binding signal,[6],"1.19 fold enrichment (6-mer frequency, TF over GST control)"
same,binding signal,[7],"1.42 fold enrichment (6-mer frequency, TF over GST control)"
same,binding signal,[8],"1.42 fold enrichment (6-mer frequency, TF over GST control)"
same,binding signal,[9],"1.3 fold enrichment (6-mer frequency, TF over GST control)"
same,binding signal,[10],"1.37 fold enrichment (6-mer frequency, TF over GST control)"
same,binding signal,[11],"1.37 fold enrichment (6-mer frequency, TF over GST control)"
same,binding signal,[12],"1.3 fold enrichment (6-mer frequency, TF over GST control)"
same,binding signal,[13],"1.2 fold enrichment (6-mer frequency, TF over GST control)"
same,binding signal,[14],"1.36 fold enrichment (6-mer frequency, TF over GST control)"
same,binding signal,[15],"1.38 fold enrichment (6-mer frequency, TF over GST control)"
same,binding signal,[16],"1.47 fold enrichment (6-mer frequency, TF over GST control)"
same,binding signal,[17],"1.36 fold enrichment (6-mer frequency, TF over GST control)"
same,binding signal,[18],"1.24 fold enrichment (6-mer frequency, TF over GST control)"
same,binding signal,[19],"1.33 fold enrichment (6-mer frequency, TF over GST control)"
